Reference: PubChem BioAssay (EPA / NIEHS)
The source made the active and inactive calls. The calls were made as follows: active = hit-call score of the fitted dose curve at least 0.9, where 1 is the maximum; inactive = score below 0.9.

Legend:
Settings in all cases: mRNA level, 48 h; actives raise or lower the signal
[1] = read-out: Ezrin (EZR), EZR (gene 7430); assay: LTEA_HepaRG_EZR: Life Technologies and Expression Analysis (LTEA) Assay for Ezrin (EZR) using HepaRG (AID 2283491)
In short: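 EZR transcript levels came from Fluidigm qRT-PCR and were normalized to three housekeeping genes after 48 h chemical exposure of HepaRG cells. Dosing used an 8-point half-log series with a 100 uM top concentration in 0.5% DMSO, tested in duplicate; both directions were fitted versus vehicle.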

[2] = read-out: Cytochrome P450 3A7 (Homo sapiens) (UniProt P24462); assay: LTEA_HepaRG_CYP3A7: Life Technologies and Expression Analysis (LTEA) Assay for CYP3A7 using HepaRG (AID 2283492)
In short: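 Cells were thawed, plated, cultured 48 h, then treated for a further 48 h with chemicals (eight-point half-log series from 100 uM, 0.5% DMSO). RNA was isolated and CYP3A7 expression quantified by qRT-PCR normalised to ACTB, GAPDH and POLR2A.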

CYP3A5 (gene 1577) = assay: LTEA_HepaRG_CYP3A5: Life Technologies and Expression Analysis (LTEA) Assay for CYP3A5 using HepaRG (AID 2283493)
In short: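 qRT-PCR read-out: CYP3A5 transcript in HepaRG lysates, housekeeping-normalized (ACTB/GAPDH/POLR2A), fitted bidirectionally against 0.5% DMSO baseline. Exposure 48 h, eight half-log concentrations up to 100 uM, duplicates.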

[3] = read-out: Fatty Acid-Binding Protein 1 (FABP1), FABP1 (gene 2168); assay: LTEA_HepaRG_FABP1: Life Technologies and Expression Analysis (LTEA) Assay for Fatty Acid-Binding Protein 1 (FABP1) using HepaRG (AID 2283494)
In short: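 FABP1 expression by TaqMan qRT-PCR, normalised to three housekeeping genes, in HepaRG cells after 48 h chemical treatment. Eight-point half-log series topping at 100 uM in 0.5% DMSO, duplicates; gain or loss fitted relative to vehicle.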

[4] = read-out: Cytochrome P450 4A22 (Homo sapiens) (UniProt Q5TCH4); assay: LTEA_HepaRG_CYP4A22: Life Technologies and Expression Analysis (LTEA) Assay for Cytochrome P450 4A22 (CYP4A22) using HepaRG (AID 2283495)
In short: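 Cryopreserved HepaRG cells, plated and cultured 48 h, then switched to serum-free induction medium and treated 48 h (duplicates, up to 100 uM, half-log steps, 0.5% DMSO). Expression change of CYP4A22 was fitted bidirectionally against vehicle.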

[5] = read-out: Cytochrome P450 7A1 (Homo sapiens) (UniProt P22680); assay: LTEA_HepaRG_CYP7A1: Life Technologies and Expression Analysis (LTEA) Assay for Cytochrome P450 7A1 (CYP7A1) using HepaRG (AID 2283496)
In short: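 Using 0.5% DMSO as vehicle and baseline, chemicals were tested in duplicate over an 8-point range from 100 uM on HepaRG cells for 48 h; qRT-PCR signals were normalised to ACTB, GAPDH and POLR2A.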

[6] = read-out: Glutathione S-Transferase (GSTA2), GSTA2 (gene 2939); assay: LTEA_HepaRG_GSTA2: Life Technologies and Expression Analysis (LTEA) Assay for Glutathione S-Transferase (GSTA2) using HepaRG (AID 2283497)
In short: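 GSTA2 transcript levels came from Fluidigm TaqMan qRT-PCR normalized to three housekeeping genes, fitted in both directions against DMSO. HepaRG cultures received chemicals for 48 h in serum-free induction medium (0.5% DMSO), 8 half-log concentrations up to 100 uM, duplicate.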

[7] = read-out: Glutamate-cysteine ligase catalytic (GCLC), GCLC (gene 2729); assay: LTEA_HepaRG_GCLC: Life Technologies and Expression Analysis (LTEA) Assay for Glutamate-cysteine ligase catalytic (GCLC) using HepaRG (AID 2283498)
In short: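 Expression by TaqMan qRT-PCR, normalized to three housekeeping genes (ACTB, GAPDH, POLR2A), with up- or down-regulation fitted against DMSO. HepaRG cells dosed in duplicate for 48 h with 8 half-log concentrations up to 100 uM, vehicle 0.5% DMSO.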

[8] = read-out: growth arrest and DNA damage 45 (GADD45G), GADD45G (gene 10912); assay: LTEA_HepaRG_GADD45G: Life Technologies and Expression Analysis (LTEA) Assay for growth arrest and DNA damage 45 (GADD45G) using HepaRG (AID 2283499)
In short: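 Human hepatic HepaRG line treated 48 h with chemicals (eight concentrations, half-log steps from 100 uM); transcript induction or repression of GADD45G scored by qRT-PCR versus DMSO vehicle.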

[9] = read-out: Glutamate-cysteine ligase regulatory (GCLM), GCLM (gene 2730); assay: LTEA_HepaRG_GCLM: Life Technologies and Expression Analysis (LTEA) Assay for Glutamate-cysteine ligase regulatory (GCLM) using HepaRG (AID 2283500)
In short: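 HepaRG, 48 h dosing, 100 uM top, half-log x8, 0.5% DMSO vehicle. Readout: GCLM mRNA by TaqMan qRT-PCR, housekeeping-normalized (ACTB/GAPDH/POLR2A). Curves fit bidirectionally vs DMSO baseline.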

Chain of Cytochrome P450 3A7 (Homo sapiens) (P24462 whole entry, looked up): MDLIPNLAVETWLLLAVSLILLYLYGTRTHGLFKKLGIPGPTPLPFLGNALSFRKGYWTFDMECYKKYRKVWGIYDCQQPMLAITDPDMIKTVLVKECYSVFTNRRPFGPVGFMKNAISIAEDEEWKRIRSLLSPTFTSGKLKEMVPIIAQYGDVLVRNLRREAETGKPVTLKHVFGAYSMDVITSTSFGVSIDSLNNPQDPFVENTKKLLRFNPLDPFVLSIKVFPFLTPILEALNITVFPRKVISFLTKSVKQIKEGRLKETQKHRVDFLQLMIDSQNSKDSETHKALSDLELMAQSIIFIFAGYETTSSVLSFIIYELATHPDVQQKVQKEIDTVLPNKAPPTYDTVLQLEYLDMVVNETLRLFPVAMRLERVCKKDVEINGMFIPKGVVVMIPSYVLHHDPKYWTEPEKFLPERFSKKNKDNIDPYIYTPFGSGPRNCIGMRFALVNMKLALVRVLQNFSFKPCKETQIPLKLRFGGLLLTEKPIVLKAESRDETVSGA

Row | SMILES | outcome [1] | AC50 [2] | outcome (CYP3A5 (gene 1577)) | outcome [3] | AC50 [4] | outcome [5] | outcome [6] | outcome [7] | outcome [8] | outcome [9] | outcome [2] | outcome [4] | AC50 [9] | AC50 [1] | AC50 (CYP3A5 (gene 1577)) | AC50 [3] | AC50 [6] | AC50 [7]
1 | CCCCCCCCCCCCc1cccc(S(=O)(=O)O)c1 | inactive | 20.4 µM (active) | inactive | inactive | 25.6 µM (active) | inactive | inactive | inactive | inactive | inactive | – | – | – | – | – | – | – | –
2 | OCCN(CCO)CCO | inactive | – | inactive | inactive | – | inactive | inactive | inactive | inactive | inactive | inactive | inactive | – | – | – | – | – | –
3 | N#Cc1cccnc1 | inactive | – | inactive | inactive | – | inactive | inactive | inactive | inactive | inactive | inactive | inactive | – | – | – | – | – | –
4 | Clc1cccc(Cl)c1 | inactive | – | inactive | inactive | – | inactive | inactive | inactive | inactive | inactive | inactive | inactive | – | – | – | – | – | –
5 | CC(C)(C)c1ccccc1O | inactive | 4.77 µM (active) | inactive | inactive | – | inactive | inactive | inactive | inactive | inactive | – | inactive | – | – | – | – | – | –
6 | Oc1c(Cl)cc(Cl)cc1Cl | inactive | – | – | inactive | – | – | inactive | inactive | inactive | inactive | – | – | – | – | – | – | – | –
7 | Clc1cccc(Cl)c1Cl | inactive | – | inactive | inactive | – | inactive | inactive | inactive | inactive | inactive | inactive | inactive | – | – | – | – | – | –
8 | Cc1cc(C)cc(C)c1 | inactive | – | inactive | inactive | – | inactive | inactive | inactive | inactive | inactive | inactive | inactive | – | – | – | – | – | –
9 | O=C(N[C@H]1CN2CCC1CC2)c1ccc2c(c1)OCCO2 | inactive | – | inactive | inactive | – | inactive | inactive | inactive | inactive | – | inactive | inactive | 112 nM (active) | – | – | – | – | –
10 | O=C(O)C1(c2ccc3c(c2)OC[C@H](Cc2ccc(-c4ccccc4)cc2)[C@H]3O)CCCC1 | – | – | – | – | – | inactive | – | – | inactive | inactive | inactive | inactive | – | 63.1 µM (active) | 77 µM (active) | 83.9 µM (active) | 80.1 µM (active) | 75.6 µM (active)
11 | Oc1cc(Cl)c(Cl)cc1Cl | inactive | – | inactive | inactive | – | inactive | inactive | inactive | inactive | inactive | inactive | inactive | – | – | – | – | – | –
12 | CN(C)C(=S)S | inactive | – | inactive | inactive | – | – | inactive | inactive | inactive | inactive | inactive | – | – | – | – | – | – | –
13 | CC(C)O.CC(C)O.OCCN(CCO)CCO.OCCN(CCO)CCO.[Ti] | inactive | – | inactive | inactive | – | inactive | inactive | inactive | inactive | inactive | inactive | inactive | – | – | – | – | – | –
14 | COc1ccccc1N | inactive | – | inactive | inactive | – | inactive | inactive | inactive | inactive | inactive | inactive | inactive | – | – | – | – | – | –
